What was measured:
Test in all cases: DAPPL (digital affinity profiling via proximity ligation, sequencing); 10 mM Tris-HCl pH 7.5, 50 mM NaCl, 1 mM DTT, 4% glycerol, room temperature, 30 min; GST-TFs on glutathione beads, 16-mer random dsDNA library, 0.1% formaldehyde crosslink after washing; high values mean tight binding
Details in all cases: protein: recombinant; tags: N-terminal GST; dsDNA, one strand shown
[1] = target: T1, ERF (Homo sapiens, UniProt P50548 1-548)
T1 sequence: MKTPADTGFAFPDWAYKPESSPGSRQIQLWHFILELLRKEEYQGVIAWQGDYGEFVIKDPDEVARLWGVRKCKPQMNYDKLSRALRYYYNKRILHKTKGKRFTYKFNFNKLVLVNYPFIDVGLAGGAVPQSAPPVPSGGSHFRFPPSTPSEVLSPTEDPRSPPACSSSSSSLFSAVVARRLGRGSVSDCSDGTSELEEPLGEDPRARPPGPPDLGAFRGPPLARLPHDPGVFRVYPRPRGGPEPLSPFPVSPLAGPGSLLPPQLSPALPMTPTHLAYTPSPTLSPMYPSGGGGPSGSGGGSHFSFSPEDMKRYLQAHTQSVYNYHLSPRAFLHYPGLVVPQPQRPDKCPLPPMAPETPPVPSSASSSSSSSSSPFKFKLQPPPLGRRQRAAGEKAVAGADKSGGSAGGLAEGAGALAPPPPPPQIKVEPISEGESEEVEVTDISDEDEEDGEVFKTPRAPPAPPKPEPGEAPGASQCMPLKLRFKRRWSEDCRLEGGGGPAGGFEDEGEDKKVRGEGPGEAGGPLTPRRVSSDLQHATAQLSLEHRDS
In short: (§1)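 Human transcription factors carrying a GST fusion were produced in yeast, bound to glutathione beads, tagged with DNA barcodes and pooled together with a tag-only sample. Each pool was held with 200 nmole of a random double-stranded 16-mer DNA library in Tris/NaCl/DTT/glycerol buffer for 30 min at room temperature, then washed, crosslinked in 0.1% formaldehyde, proximity-ligated with BsaI/T4 ligase (1 h, 37 °C), PCR-amplified and sequenced on an Illumina NextSeq500. Binding signal is the read frequency of each hexamer for a given factor divided by its frequency in the tag-only sample.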

[2] = target: T2, ETV3L (Homo sapiens, UniProt Q6ZN32 1-361)
T2 sequence: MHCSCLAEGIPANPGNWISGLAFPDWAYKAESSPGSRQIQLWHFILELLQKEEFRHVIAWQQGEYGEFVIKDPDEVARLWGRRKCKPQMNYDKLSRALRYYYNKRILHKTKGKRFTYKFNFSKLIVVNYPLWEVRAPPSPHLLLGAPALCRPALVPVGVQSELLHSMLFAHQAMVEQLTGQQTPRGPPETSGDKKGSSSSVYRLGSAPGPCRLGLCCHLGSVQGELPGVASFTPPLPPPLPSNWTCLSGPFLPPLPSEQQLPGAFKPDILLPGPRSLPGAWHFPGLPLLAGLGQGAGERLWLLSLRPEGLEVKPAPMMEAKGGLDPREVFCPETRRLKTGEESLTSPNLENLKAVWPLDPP
In short: as §1

[3] = target: T3, ETS2 (Homo sapiens, UniProt P15036 1-469)
T3 sequence: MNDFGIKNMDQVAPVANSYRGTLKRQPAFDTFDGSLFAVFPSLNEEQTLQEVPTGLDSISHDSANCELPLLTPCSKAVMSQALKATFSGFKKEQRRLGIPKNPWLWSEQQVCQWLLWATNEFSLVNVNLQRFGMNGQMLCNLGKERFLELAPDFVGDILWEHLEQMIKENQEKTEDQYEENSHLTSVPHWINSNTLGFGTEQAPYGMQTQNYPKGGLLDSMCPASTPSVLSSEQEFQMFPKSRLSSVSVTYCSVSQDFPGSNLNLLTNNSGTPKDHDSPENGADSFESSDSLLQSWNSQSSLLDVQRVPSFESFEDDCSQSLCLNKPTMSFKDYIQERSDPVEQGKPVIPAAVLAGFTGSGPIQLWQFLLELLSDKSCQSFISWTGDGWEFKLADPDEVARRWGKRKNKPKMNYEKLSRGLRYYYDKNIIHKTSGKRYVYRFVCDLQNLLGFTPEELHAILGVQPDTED
In short: as §1

[4] = target: T4, SPDEF (Homo sapiens, UniProt O95238 1-335)
T4 sequence: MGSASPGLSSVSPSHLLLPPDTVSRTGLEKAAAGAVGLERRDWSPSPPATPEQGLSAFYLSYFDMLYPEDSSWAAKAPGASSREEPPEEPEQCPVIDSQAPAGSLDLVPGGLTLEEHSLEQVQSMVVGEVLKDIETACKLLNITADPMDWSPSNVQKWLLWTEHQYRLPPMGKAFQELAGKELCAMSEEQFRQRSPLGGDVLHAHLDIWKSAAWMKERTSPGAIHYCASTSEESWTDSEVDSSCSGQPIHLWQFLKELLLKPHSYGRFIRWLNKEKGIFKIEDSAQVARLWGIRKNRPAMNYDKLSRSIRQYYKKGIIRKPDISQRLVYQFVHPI
In short: as §1

[5] = target: T5, ETV7 (Homo sapiens, UniProt Q9Y603 1-341)
T5 sequence: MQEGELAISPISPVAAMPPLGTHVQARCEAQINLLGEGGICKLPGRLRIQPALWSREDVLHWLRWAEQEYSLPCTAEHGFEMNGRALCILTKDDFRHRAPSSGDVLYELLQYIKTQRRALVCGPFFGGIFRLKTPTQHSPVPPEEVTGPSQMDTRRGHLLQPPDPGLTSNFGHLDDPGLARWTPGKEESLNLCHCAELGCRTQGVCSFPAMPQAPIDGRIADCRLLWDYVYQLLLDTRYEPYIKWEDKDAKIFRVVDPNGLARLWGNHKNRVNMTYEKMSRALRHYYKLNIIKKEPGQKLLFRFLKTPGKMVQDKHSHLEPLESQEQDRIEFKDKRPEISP
In short: as §1

[6] = target: T6, ELF5 (Homo sapiens, UniProt Q9UKW6-2 1-255)
T6 sequence: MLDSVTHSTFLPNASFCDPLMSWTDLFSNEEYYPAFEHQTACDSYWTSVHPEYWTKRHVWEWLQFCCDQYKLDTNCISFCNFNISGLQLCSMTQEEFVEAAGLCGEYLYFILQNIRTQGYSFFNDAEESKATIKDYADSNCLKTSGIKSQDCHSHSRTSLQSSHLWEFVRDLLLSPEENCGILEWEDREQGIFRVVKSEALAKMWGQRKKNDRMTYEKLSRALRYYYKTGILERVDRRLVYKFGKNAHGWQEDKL
In short: as §1

[7] = target: T7, ETV3 (Homo sapiens, UniProt P41162-2 1-143)
T7 sequence: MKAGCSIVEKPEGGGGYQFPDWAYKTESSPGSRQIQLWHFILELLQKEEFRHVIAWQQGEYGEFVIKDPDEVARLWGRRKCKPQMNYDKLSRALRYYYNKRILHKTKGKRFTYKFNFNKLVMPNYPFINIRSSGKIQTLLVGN
In short: as §1

[8] = target: ETV6 (Homo sapiens, UniProt P41212 1-452)
In short: as §1

ETV6, sequence (P41212 whole entry): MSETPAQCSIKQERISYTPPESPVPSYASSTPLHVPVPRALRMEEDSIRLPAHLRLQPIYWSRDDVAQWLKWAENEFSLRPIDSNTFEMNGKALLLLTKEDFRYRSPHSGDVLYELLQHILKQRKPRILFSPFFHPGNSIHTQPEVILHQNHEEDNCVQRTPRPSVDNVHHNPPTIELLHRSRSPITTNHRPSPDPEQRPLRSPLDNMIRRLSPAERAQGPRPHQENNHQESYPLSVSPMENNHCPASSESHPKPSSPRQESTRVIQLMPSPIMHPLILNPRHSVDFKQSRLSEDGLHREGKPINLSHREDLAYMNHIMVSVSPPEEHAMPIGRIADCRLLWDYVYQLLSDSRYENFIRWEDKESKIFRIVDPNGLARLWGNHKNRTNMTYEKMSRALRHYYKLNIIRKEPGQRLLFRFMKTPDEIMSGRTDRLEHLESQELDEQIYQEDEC

How did the binding signal [1] turn out when CCTGCG was run?
The binding signal was 1.22 fold enrichment (6-mer frequency, TF over GST control).

What about the binding signal [2] of the same sequence?
Its binding signal is 1.49 fold enrichment (6-mer frequency, TF over GST control).

And the binding signal [3]?
Its binding signal is 1.27 fold enrichment (6-mer frequency, TF over GST control).

And the binding signal [4]?
The binding signal was 1.23 fold enrichment (6-mer frequency, TF over GST control).

And the binding signal [5]?
Its binding signal is 1.38 fold enrichment (6-mer frequency, TF over GST control).

What about the binding signal [6] of the same sequence?
Its binding signal is 1.3 fold enrichment (6-mer frequency, TF over GST control).

What about the binding signal [7] of the same sequence?
Its binding signal is 1.4 fold enrichment (6-mer frequency, TF over GST control).

What about the binding signal [8] of the same sequence?
The binding signal was 1.35 fold enrichment (6-mer frequency, TF over GST control).

How did the binding signal [1] turn out when AGTTCC was run?
The binding signal was 1.73 fold enrichment (6-mer frequency, TF over GST control).

And the binding signal [2]?
Its binding signal is 2.15 fold enrichment (6-mer frequency, TF over GST control).

What about the binding signal [3] of the same sequence?
The binding signal was 2.17 fold enrichment (6-mer frequency, TF over GST control).

What about the binding signal [4] of the same sequence?
Its binding signal is 2.56 fold enrichment (6-mer frequency, TF over GST control).

What about the binding signal [5] of the same sequence?
The binding signal was 1.94 fold enrichment (6-mer frequency, TF over GST control).

What about the binding signal [6] of the same sequence?
Its binding signal is 2.79 fold enrichment (6-mer frequency, TF over GST control).

What about the binding signal [7] of the same sequence?
Its binding signal is 2.38 fold enrichment (6-mer frequency, TF over GST control).

And the binding signal [8]?
Its binding signal is 2.17 fold enrichment (6-mer frequency, TF over GST control).

For GTTTAC, which binding signal [1] is on record?
The binding signal was 1.12 fold enrichment (6-mer frequency, TF over GST control).

What about the binding signal [2] of the same sequence?
Its binding signal is 1.12 fold enrichment (6-mer frequency, TF over GST control).

What about the binding signal [3] of the same sequence?
The binding signal was 1.13 fold enrichment (6-mer frequency, TF over GST control).

What about the binding signal [4] of the same sequence?
Its binding signal is 1.12 fold enrichment (6-mer frequency, TF over GST control).

And the binding signal [5]?
Its binding signal is 1.22 fold enrichment (6-mer frequency, TF over GST control).

What about the binding signal [6] of the same sequence?
Its binding signal is 1.13 fold enrichment (6-mer frequency, TF over GST control).

What about the binding signal [7] of the same sequence?
Its binding signal is 1.07 fold enrichment (6-mer frequency, TF over GST control).

What about the binding signal [8] of the same sequence?
Its binding signal is 1.19 fold enrichment (6-mer frequency, TF over GST control).

With CAGGAA as the sequence, how does the binding signal [1] read?
Its binding signal is 1.42 fold enrichment (6-mer frequency, TF over GST control).

What about the binding signal [2] of the same sequence?
Its binding signal is 1.53 fold enrichment (6-mer frequency, TF over GST control).

What about the binding signal [3] of the same sequence?
The binding signal was 1.75 fold enrichment (6-mer frequency, TF over GST control).

What about the binding signal [4] of the same sequence?
Its binding signal is 1.53 fold enrichment (6-mer frequency, TF over GST control).

What about the binding signal [5] of the same sequence?
Its binding signal is 1.52 fold enrichment (6-mer frequency, TF over GST control).

What about the binding signal [6] of the same sequence?
Its binding signal is 2.12 fold enrichment (6-mer frequency, TF over GST control).

What about the binding signal [7] of the same sequence?
Its binding signal is 1.72 fold enrichment (6-mer frequency, TF over GST control).

And the binding signal [8]?
The binding signal was 1.83 fold enrichment (6-mer frequency, TF over GST control).

What does the source list for TCTCGC?
binding signal [1]: 1.75 fold enrichment (6-mer frequency, TF over GST control); binding signal [2]: 1.81 fold enrichment (6-mer frequency, TF over GST control); binding signal [3]: 1.91 fold enrichment (6-mer frequency, TF over GST control); binding signal [4]: 1.63 fold enrichment (6-mer frequency, TF over GST control); binding signal [5]: 1.68 fold enrichment (6-mer frequency, TF over GST control); binding signal [6]: 1.71 fold enrichment (6-mer frequency, TF over GST control); binding signal [7]: 1.79 fold enrichment (6-mer frequency, TF over GST control); binding signal [8]: 1.62 fold enrichment (6-mer frequency, TF over GST control)

Which binding signal [1] does the source give for TTTTGA here?
The binding signal was 1.15 fold enrichment (6-mer frequency, TF over GST control).

And the binding signal [2]?
Its binding signal is 1.07 fold enrichment (6-mer frequency, TF over GST control).

And the binding signal [3]?
The binding signal was 1.07 fold enrichment (6-mer frequency, TF over GST control).

What about the binding signal [4] of the same sequence?
Its binding signal is 1.05 fold enrichment (6-mer frequency, TF over GST control).

And the binding signal [5]?
Its binding signal is 1.02 fold enrichment (6-mer frequency, TF over GST control).

What about the binding signal [6] of the same sequence?
The binding signal was 1 fold enrichment (6-mer frequency, TF over GST control).

And the binding signal [7]?
Its binding signal is 1.03 fold enrichment (6-mer frequency, TF over GST control).

And the binding signal [8]?
The binding signal was 1.04 fold enrichment (6-mer frequency, TF over GST control).

Which results are given for CCGGCA?
binding signal [1]: 1.28 fold enrichment (6-mer frequency, TF over GST control); binding signal [2]: 1.47 fold enrichment (6-mer frequency, TF over GST control); binding signal [3]: 1.43 fold enrichment (6-mer frequency, TF over GST control); binding signal [4]: 1.67 fold enrichment (6-mer frequency, TF over GST control); binding signal [5]: 1.27 fold enrichment (6-mer frequency, TF over GST control); binding signal [6]: 1.51 fold enrichment (6-mer frequency, TF over GST control); binding signal [7]: 1.45 fold enrichment (6-mer frequency, TF over GST control); binding signal [8]: 1.61 fold enrichment (6-mer frequency, TF over GST control)

Which binding signal [1] does the source give for CTCGTA here?
Its binding signal is 1.23 fold enrichment (6-mer frequency, TF over GST control).

And the binding signal [2]?
Its binding signal is 1.43 fold enrichment (6-mer frequency, TF over GST control).

And the binding signal [3]?
Its binding signal is 1.37 fold enrichment (6-mer frequency, TF over GST control).

And the binding signal [4]?
Its binding signal is 1.2 fold enrichment (6-mer frequency, TF over GST control).

And the binding signal [5]?
Its binding signal is 1.11 fold enrichment (6-mer frequency, TF over GST control).

What about the binding signal [6] of the same sequence?
The binding signal was 1.28 fold enrichment (6-mer frequency, TF over GST control).

What about the binding signal [7] of the same sequence?
Its binding signal is 1.23 fold enrichment (6-mer frequency, TF over GST control).

And the binding signal [8]?
Its binding signal is 1.2 fold enrichment (6-mer frequency, TF over GST control).

Source: article PMC7862700, “An all-to-all approach to the identification of sequence-specific readers for epigenetic DNA modifications on cytosine”
